The values below come from ChEMBL document CHEMBL1961873, “Compounds: GSK PKIS; Assays: Nanosyn kinase panel” (2012).

As usually defined, the inhibition is the relative decrease from the control value, in per cent.
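Further: mean percent inhibition of TSSK1, from the GSK PKIS screening dataset.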

This assay deals with T1, Testis-specific serine/threonine-protein kinase 1 (Homo sapiens) (UniProt Q9BXA7).
T1 sequence (whole entry): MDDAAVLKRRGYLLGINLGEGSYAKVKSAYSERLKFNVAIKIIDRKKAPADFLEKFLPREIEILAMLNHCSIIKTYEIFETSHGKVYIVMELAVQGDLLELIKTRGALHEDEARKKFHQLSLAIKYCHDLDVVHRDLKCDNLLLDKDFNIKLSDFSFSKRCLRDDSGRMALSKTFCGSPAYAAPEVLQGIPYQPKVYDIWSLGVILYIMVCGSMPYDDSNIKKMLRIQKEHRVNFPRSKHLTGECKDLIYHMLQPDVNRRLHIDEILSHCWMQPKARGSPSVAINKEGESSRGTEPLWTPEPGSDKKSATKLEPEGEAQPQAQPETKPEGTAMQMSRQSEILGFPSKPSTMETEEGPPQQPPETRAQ
The conditions noted are these: at 0.1 µM.
As to `CS(=O)(=O)CCNCc1cc(-c2cc3c(Nc4ccc(OCc5cccc(F)c5)c(Cl)c4)ncnc3s2)cs1`, the inhibition came to 4.02%.
On to `Fc1ccc(-c2c(-c3ccncc3)nc3n2CCS3)cc1`, for which the inhibition came to 2.46%.
Consider `Cc1ccc(NC(=O)c2ccoc2)cc1-c1ccc(C(=O)NCC2CC2)cc1`, for which the inhibition was determined as 1.46%.
Turning to `NS(=O)(=O)c1ccc(N/N=C2\C(=O)Nc3ccc(-c4cnco4)cc32)cc1`, the inhibition came out at 2.73%.
For the molecule `O=C(Nc1n[nH]c2cc(-c3cc(F)ccc3F)ccc12)C1CC1`, the inhibition amounted to 2.75%.
Under `Nc1nccc(-c2c(-c3ccc(F)cc3)ncn2C2CCC(O)CC2)n1` (stereo not drawn) stands -2.82%.
Under `C[C@@H](Oc1cc(-n2cnc3ccc(OC4CCN(C)CC4)cc32)sc1C(N)=O)c1ccccc1Cl` stands 4.11%.
Under `CCS(=O)(=O)c1ccc(OC)c(Nc2ncc(-c3cccc(-c4ccccc4F)c3)o2)c1` stands 0.94%; under `O=C1Nc2ccc(I)cc2C1=Cc1cc(Br)c(O)c(Br)c1`, 4.56%; under `COc1cccc(/C=N/Nc2ncnc3c2cnn3-c2cccc(OC)c2)c1`, 3.46%.
On to `COc1cc2ncn(-c3cc(OCc4cccs4)c(C(N)=O)s3)c2cc1OC`, for which the inhibition amounted to 4.25%.
For the molecule `NC(=O)c1ccc(Oc2nccc(-c3c(-c4ccc(F)cc4)ncn3C3CCNCC3)n2)cc1`, the inhibition worked out at 4.45%.
Consider `CN(C)CCCNc1nccc(-c2c(-c3ccc(F)cc3)nn3cc(C(F)(F)F)ccc23)n1`, for which the inhibition stood at 1.45%.
On to `O=C1NC(=O)C(c2cccc(Cl)c2)=C1Nc1ccc(Cl)c(C(=O)O)c1`, for which the inhibition stood at 4.88%.
Regarding `NC(=O)Cc1ccccc1Oc1nccc(-c2c(-c3ccc(F)cc3)ncn2C2CCNCC2)n1`, the inhibition was determined as 2.65%.
Turning to `Fc1ccc(-c2ncn(C3CCNCC3)c2-c2ccnc(Oc3ccc(F)c(F)c3)n2)cc1`, the inhibition was 1.98%.
In the case of `O=C(Nc1n[nH]c2cc(-c3ccccc3)ccc12)C1CC1`, the inhibition is 2.16%.
Under `Cc1nnc(-c2ccc(C)c(-c3ccc(C(=O)NCc4ccc(Cl)cc4)cc3)c2)o1` stands 4.06%.
